# Data from PubChem BioAssay (NCATS).
# Unmarked numbers belong to inactive results. Results filed as inconclusive are left out. A call without a number means that no potency is given here. Calls of active or inactive are those of the source. Unless noted, calls follow the shape of the dose curve; as a rule, active = well fitted curve in the direction sought with a large enough effect; inconclusive = small, poorly fitted or top-dose-only effect, or another doubt; inactive = no such curve, though single readings can be large; an effect the other way counts as inactive or inconclusive.
# What was measured:
# [1] = biological target: Cytochrome P450 1A2 (Homo sapiens) (UniProt P05177); assay: p450-cyp1a2 (AID 410; calls by dose curve; also: potency is read from the fitted curve at half-maximal effect)
# Cytochrome P450 1A2 (Homo sapiens), sequence (P05177 whole entry, looked up): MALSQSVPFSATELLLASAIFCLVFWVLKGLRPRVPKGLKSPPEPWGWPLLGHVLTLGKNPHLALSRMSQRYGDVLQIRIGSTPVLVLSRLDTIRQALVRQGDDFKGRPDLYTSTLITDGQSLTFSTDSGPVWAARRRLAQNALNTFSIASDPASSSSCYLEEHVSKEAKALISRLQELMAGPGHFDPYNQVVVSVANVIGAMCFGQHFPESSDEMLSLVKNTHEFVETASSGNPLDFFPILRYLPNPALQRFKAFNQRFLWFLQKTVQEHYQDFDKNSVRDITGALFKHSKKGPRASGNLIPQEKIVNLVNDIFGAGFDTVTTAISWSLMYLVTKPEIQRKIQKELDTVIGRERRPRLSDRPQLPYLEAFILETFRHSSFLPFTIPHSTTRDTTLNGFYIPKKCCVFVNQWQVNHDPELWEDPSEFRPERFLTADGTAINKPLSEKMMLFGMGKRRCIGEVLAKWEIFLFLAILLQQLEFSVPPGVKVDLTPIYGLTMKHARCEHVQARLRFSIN
# Summary of the method: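 20nM CYP1A2, 100uM Luciferin-ME (=Km), 100mM KPO4; cpd 10 min RT; +NADPH regen, 60 min RT; stop/detect 20 min; luminescence. Normalized to furafylline 57 uM = full inhibition.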
# [2] = biological target: 3',5'-cyclic-AMP phosphodiesterase 4B (Homo sapiens) (UniProt Q07343); assay: qHTS Assay for Inhibitors of PDE-IV (AID 607; active = well fitted activation curve with a large enough effect in the main read-out, with a control signal flat, not every such curve was filed as active)
# 3',5'-cyclic-AMP phosphodiesterase 4B (Homo sapiens), sequence (Q07343 whole entry, looked up): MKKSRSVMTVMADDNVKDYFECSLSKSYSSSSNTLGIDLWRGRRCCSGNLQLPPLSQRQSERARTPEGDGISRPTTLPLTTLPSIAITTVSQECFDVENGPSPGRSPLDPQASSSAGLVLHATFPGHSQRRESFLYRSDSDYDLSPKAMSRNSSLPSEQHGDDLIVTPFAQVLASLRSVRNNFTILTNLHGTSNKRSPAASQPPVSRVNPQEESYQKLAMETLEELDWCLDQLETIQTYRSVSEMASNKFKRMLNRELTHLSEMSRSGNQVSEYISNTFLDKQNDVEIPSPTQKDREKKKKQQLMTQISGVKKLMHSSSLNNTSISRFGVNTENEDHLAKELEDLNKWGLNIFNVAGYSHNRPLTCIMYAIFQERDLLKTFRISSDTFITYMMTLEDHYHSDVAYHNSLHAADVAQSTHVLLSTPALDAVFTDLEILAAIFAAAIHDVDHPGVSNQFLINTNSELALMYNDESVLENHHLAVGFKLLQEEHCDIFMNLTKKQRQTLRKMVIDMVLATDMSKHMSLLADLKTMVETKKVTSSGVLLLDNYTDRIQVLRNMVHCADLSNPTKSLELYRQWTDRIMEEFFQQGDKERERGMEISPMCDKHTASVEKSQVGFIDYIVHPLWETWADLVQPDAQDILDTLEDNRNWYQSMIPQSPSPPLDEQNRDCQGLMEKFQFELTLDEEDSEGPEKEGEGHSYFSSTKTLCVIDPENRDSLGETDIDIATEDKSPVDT
# Summary of the method: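 HEK293 ACTOne cells with CNG channel (1000/well), endogenous PDE4; membrane potential dye, compounds up to 22.9 uM final. Fluorescence Ex 535/Em 590; RO 20-1724 (100 uM final) as reference.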
# [3] = biological target: Cytochrome P450 3A4 (Homo sapiens) (UniProt P08684); assay: qHTS Assay for Activators of Cytochrome P450 3A4 (AID 885); also: nearly all actives have a fitted effect of over 65% in size
# Cytochrome P450 3A4 (Homo sapiens), sequence (P08684 whole entry, looked up): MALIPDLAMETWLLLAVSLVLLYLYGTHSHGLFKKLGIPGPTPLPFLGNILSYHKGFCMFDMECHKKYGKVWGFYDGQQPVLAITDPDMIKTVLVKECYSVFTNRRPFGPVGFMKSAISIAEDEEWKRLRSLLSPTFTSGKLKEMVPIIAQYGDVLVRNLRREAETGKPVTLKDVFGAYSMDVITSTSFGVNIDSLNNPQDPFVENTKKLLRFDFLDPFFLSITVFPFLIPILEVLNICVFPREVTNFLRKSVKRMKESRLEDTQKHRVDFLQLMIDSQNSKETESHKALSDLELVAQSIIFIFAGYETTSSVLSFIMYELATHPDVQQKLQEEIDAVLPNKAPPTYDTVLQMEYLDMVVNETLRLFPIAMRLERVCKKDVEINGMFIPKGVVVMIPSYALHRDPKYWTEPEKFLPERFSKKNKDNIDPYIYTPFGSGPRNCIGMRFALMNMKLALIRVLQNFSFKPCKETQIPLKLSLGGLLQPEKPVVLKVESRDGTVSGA
# Summary of the method: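 Human CYP3A4 dealkylates Luciferin-PPXE to luciferin, which luciferase detection converts to light. Substrate was at its KM (25uM), buffer 200mM KPO4, reaction 60 min at RT.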
# [4] = biological target: Dual specificity protein kinase CLK4 (Homo sapiens) (UniProt Q9HAZ1); assay: qHTS Assay for Inhibitors of CDC-like Kinase 4 (ADP-Glo Assay) (AID 1771); also: nearly all actives have a fitted effect of over 70% in size; also: potency is read from the fitted curve at half-maximal effect
# Dual specificity protein kinase CLK4 (Homo sapiens), sequence (Q9HAZ1 whole entry, looked up): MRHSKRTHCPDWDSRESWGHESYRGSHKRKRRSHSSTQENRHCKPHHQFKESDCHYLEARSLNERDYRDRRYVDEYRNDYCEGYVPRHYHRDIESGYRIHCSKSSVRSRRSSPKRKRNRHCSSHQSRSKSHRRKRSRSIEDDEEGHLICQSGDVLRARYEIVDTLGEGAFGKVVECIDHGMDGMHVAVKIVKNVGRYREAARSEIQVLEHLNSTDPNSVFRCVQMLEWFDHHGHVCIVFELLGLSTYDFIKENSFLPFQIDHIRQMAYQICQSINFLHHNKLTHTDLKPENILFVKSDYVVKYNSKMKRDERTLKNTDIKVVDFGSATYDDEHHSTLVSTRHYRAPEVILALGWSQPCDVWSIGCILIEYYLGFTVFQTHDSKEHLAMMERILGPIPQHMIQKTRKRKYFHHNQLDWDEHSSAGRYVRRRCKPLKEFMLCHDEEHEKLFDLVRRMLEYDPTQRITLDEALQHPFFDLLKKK
# Summary of the method: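 25 nM Clk4, 100 uM RS peptide, 1 uM ATP (final); 2 mM MgCl2, 0.5 mM EGTA, 2.5 mM DTT, 0.01% Triton X-100; 1 hr RT. ADP-Glo readout: ATP depletion 45 min, conversion/luciferase 30 min, luminescence.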
# [5] = biological target: Dual specificity protein kinase CLK4 (Homo sapiens) (UniProt Q9HAZ1); assay: qHTS Assay for Inhibitors of CDC-like Kinase 4 (ADP-FP Assay) (AID 1795); also: nearly all actives have a fitted effect of over 60% in size; also: potency is read from the fitted curve at half-maximal effect
# Summary of the method: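 FP readout: Orange Transcreener ADP2 tracer (4 nM) plus ADP antibody, read after 30 min at room temperature. Kinase step: 6.25 nM Clk4, 100 uM RS peptide, 1 uM ATP, pH 7.5, 1 h.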
# [6] = Stat Signaling Pathway (AID 446; active = well fitted curve in either direction with a large enough effect, not every such curve was filed as active;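 also: ME-180 cervical cancer cells given 40 pM IL-6 alongside compound; SIE-controlled beta-lactamase reporter measured as 460/530 nm FRET emission ratio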)
# Summary of the method: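 Normalization used AC90 stimulation (300 pM IL-6) and AC90 inhibition (125 nM pan-JAK inhibitor at 40 pM IL-6). The underlying signal is SIE-driven beta-lactamase in ME-180 cells after 5 h IL-6 exposure with compound.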
# [7] = biological target: Cytochrome P450 3A4 (Homo sapiens) (UniProt P08684); assay: qHTS Assay for Inhibitors and Substrates of Cytochrome P450 3A4 (AID 884); also: potency is read from the fitted curve at half-maximal effect; nearly all actives have a fitted effect of over 50% in size
# Summary of the method: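 Luminescent readout of luciferin produced by CYP3A4 (20 nM) dealkylation of Luciferin-PPXE, 25 uM (its KM). NADPH-driven reaction ran 60 min at RT after 10 min compound preincubation; data scaled to 57 uM ketoconazole as 100% inhibition.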
# [8] = qHTS Assay for Identification of Small Molecule Agonists for Hypoxia Response Element Signaling Pathway (AID 914; active = well fitted activation curve with a large enough effect in the signal ratio, with a control signal flat, not every such curve was filed as active; the % refers to the signal ratio; also: potency is read from the fitted curve at half-maximal effect); settings: ME-180 (cervical carcinoma) HRE-bla reporter, beta-lactamase ratio, CoCl2, 17 h; activation: stronger effect = higher value
# Summary of the method: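 AC50 values come from titration-series %Activity, taken as the 460/530nm ratio of CCF4 fluorescence (excitation 405nm). CellSensor HRE-bla ME-180 cells were treated 17 hours at 37 C with compound plus an EC50 level of CoCl2.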
# [9] = biological target: Dual specificity protein kinase CLK4 (Homo sapiens) (UniProt Q9HAZ1); assay: qHTS Assay for Inhibitors of CDC-like Kinase 4 (Kinase-Glo Assay) (AID 1770); also: nearly all actives have a fitted effect of over 65% in size; also: potency is read from the fitted curve at half-maximal effect
# Summary of the method: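 Readout: Kinase-Glo luminescence from ATP left after a 4.5 h room-temperature reaction of 25 nM Clk4 with 100 uM RS peptide and 1 uM ATP (final). Buffer: 25 mM Tris pH 7.5, 10 mM MgCl2.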
smiles,measurement,setting,value
COCCn1c(=O)c(-c2cccs2)nc2cnc(N3CCNCC3)nc21,Potency,[1],3.98 µM (active)
same,Potency,[2],inactive
same,outcome,[3],inactive
same,Potency,[4],inactive
same,Potency,[5],inactive
COCCn1c(=O)c(-c2ccc(F)cc2)nc2cnc(Nc3cccc(OC)c3)nc21,Potency,[1],3.16 µM (active)
same,outcome,[6],inactive
same,Potency,[2],inactive
same,Potency,[4],inactive
same,Potency,[5],inactive
Cc1cccc(CNc2ncncc2-c2ccccc2C)c1,Potency,[1],2.51 µM (active)
same,Potency,[7],0.398 µM (active)
same,outcome,[3],inactive
same,Potency,[4],inactive
same,Potency,[5],inactive
CN1CCN(c2ncc3nc(CCc4ccccc4)c(=O)n(CCc4ccccc4)c3n2)CC1,outcome,[6],inactive
same,Potency,[4],inactive
same,Potency,[5],inactive
COc1cccc(-c2nc(NCc3cccnc3)c3ccccc3n2)c1,Potency,[1],0.158 µM (active)
same,outcome,[6],inactive
same,Potency,[7],2 µM (active)
same,outcome,[3],inactive
same,activation,[8],-25.6%
same,Potency,[9],25.1 µM (active)
COc1ccc(Oc2ncc3nc(-c4ccc(F)cc4)c(=O)n(CCC#N)c3n2)cc1,outcome,[6],inactive
same,Potency,[2],inactive
same,Potency,[4],inactive
same,Potency,[5],inactive
COc1ccccc1-c1nc(Nc2ccncc2)c2ccccc2n1,Potency,[1],0.316 µM (active)
same,outcome,[3],inactive
same,Potency,[9],14.1 µM (active)
CC(=O)NCCNc1nc(-c2cccc(C#N)c2)nc2ccccc12,outcome,[6],inactive
same,Potency,[2],inactive
same,Potency,[9],28.2 µM (active)
COc1ccccc1CNc1nc(-c2ccoc2)nc2ccccc12,outcome,[6],inactive
same,Potency,[4],inactive
same,Potency,[5],inactive
CN1CCN(c2ncnc3ccc(-c4ccccc4C(F)(F)F)cc23)CC1,outcome,[6],inactive
same,Potency,[2],inactive
same,Potency,[4],inactive
same,Potency,[5],inactive
COCCNc1ncnc2ccc(-c3ccccc3OC)cc12,Potency,[1],2 µM (active)
same,outcome,[6],inactive
same,Potency,[2],inactive
same,outcome,[3],inactive
same,Potency,[9],15.8 µM (active)
COc1ccccc1CNc1ncncc1-c1ccccc1C(F)(F)F,Potency,[1],15.8 µM (active)
same,outcome,[6],inactive
same,Potency,[2],inactive
same,Potency,[7],0.0794 µM (active)
same,outcome,[3],inactive
same,Potency,[4],inactive
same,Potency,[5],inactive
COc1ncc2nc(-c3cccs3)c(=O)n(CCC#N)c2n1,Potency,[1],6.31 µM (active)
same,Potency,[2],inactive
same,outcome,[3],inactive
same,activation,[8],25.6%
same,Potency,[9],inactive
CN(C)c1ncnc2ccc(-c3cccc(NS(C)(=O)=O)c3)cc12,Potency,[2],inactive
same,Potency,[4],12.6 µM (active)
same,Potency,[5],12.6 µM (active)
c1cn(-c2ncnc3ccc(-c4ccoc4)cc23)cn1,Potency,[1],1.26 µM (active)
same,outcome,[6],inactive
same,Potency,[2],inactive
same,Potency,[7],0.631 µM (active)
same,outcome,[3],inactive
same,Potency,[9],0.141 µM (active)
Cc1ccccc1-c1nc(Nc2ccncc2)c2ccccc2n1,Potency,[1],0.794 µM (active)
same,Potency,[7],6.31 µM (active)
same,outcome,[3],inactive
same,Potency,[4],25.1 µM (active)
same,Potency,[5],inactive
COc1cccc(-c2cncnc2NCCN2CCOCC2)c1,Potency,[1],15.8 µM (active)
same,outcome,[6],inactive
same,Potency,[2],inactive
same,outcome,[3],inactive
same,Potency,[8],2.51 µM (active)
same,Potency,[9],inactive
Cc1cnc(CNc2ncnc3ccc(-c4ccccc4C)cc23)cn1,Potency,[1],6.31 µM (active)
same,outcome,[6],inactive
same,Potency,[2],inactive
same,Potency,[7],3.98 µM (active)
same,outcome,[3],inactive
same,Potency,[9],28.2 µM (active)
Cc1nc2cnc(OCc3ccccc3)nc2n(CCc2ccccc2)c1=O,outcome,[3],inactive
same,Potency,[4],inactive
same,Potency,[5],inactive
Clc1ccccc1-c1nc(-n2ccnc2)c2ccccc2n1,Potency,[1],0.158 µM (active)
same,outcome,[6],inactive
same,Potency,[7],0.501 µM (active)
same,outcome,[3],inactive
same,Potency,[9],1.26 µM (active)
same,Potency,[5],1 µM (active)
Cc1cnc(CNc2ncnc3ccc(-c4ccccc4Cl)cc23)cn1,Potency,[1],6.31 µM (active)
same,Potency,[7],2.51 µM (active)
same,outcome,[3],inactive
same,Potency,[9],15.8 µM (active)
same,Potency,[5],10 µM (active)
